Measured values reported in PubChem BioAssay (NCI).
This is part of a sample that, as a whole, favours compounds with a hit. Of some 79,000 tested, about 15% had one in any assay. Values without a mark were called inactive. Active and inactive are the calls of the source. Rule as the data show it: active = growth inhibition above about 70%; inactive = the rest. Where a SMILES comes first, the peptide text is derived from it. [ ]: non-standard residue; d: D form. ξ: configuration not given here. ξD = NC(CC(=O)O)C(=O)O

Test: NCI Yeast Anticancer Drug Screen. Data for the sgs1 mgt1 strain (AID 161);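 also: 0% = growth of cultures given vehicle only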
Details: S. cerevisiae sgs1 mgt1 strain, at 50.0 µM (retest, dose inferred, filed as 5.0), active compounds read high
How it was run: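 Read-out: growth inhibition vs vehicle controls. Cells: mutant yeast strain deficient in DNA damage repair.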

Compound	growth inhibition
COC(=O)c1nc(=S)[nH]c(C(=O)OC)c1C(=O)c1ccc(Cl)c(Cl)c1	98% (active)
NC(=Nc1nc(-c2ccccn2)cc2ccccc12)c1ccccn1	72% (active)
Cc1nc(Sc2nc3ccc([N+](=O)[O-])cc3s2)sc1C	92% (active)
NC(=S)Nc1ccc2c(c1)Cc1ccccc1-2	23%
CN(C)CCN(C)CC(C)(C)C(=O)/C=C/c1ccc(Cl)c(Cl)c1	99% (active)
CCCCCCCCCCCCCCCc1ccc(C(=O)C[n+]2ccccc2)cc1	98% (active)
O=C(CCl)N(c1ccccc1)c1ccccc1	54%
CCOC(=O)C1=C(C(=O)c2ccccc2)C(c2cccc([N+](=O)[O-])c2)C(C(=O)c2ccccc2)=C(C(=O)OCC)N1	36%
CCN1CCCC(Nc2cc(C)nc(/N=C(/N)Nc3ccc(Cl)c(Cl)c3)n2)C1 (stereo not drawn)	97% (active)
CCc1cnc2ccccc2c1/C=C/c1ccc(N(C)C)cc1	96% (active)
O=[N+]([O-])c1ccc2c(c1)Cc1ccccc1-2	5%
Fc1ccc(NCCS)cc1	61%
CCCCC(C=O)(C=C=C(C)C)CC (stereo not drawn)	35%
CN(C)c1ccc(/C=C/c2cc[n+](C)c(/C=C/c3ccc(N(C)C)cc3)c2)cc1	93% (active)
COc1cc([C@@H]2c3cc4c(cc3[C@H](OC3OC5COC(c6ccccc6)OC5C(O)C3O)[C@H]3COC(=O)[C@H]23)OCO4)cc(OC)c1OC (stereo partly drawn)	70% (active)
OC(c1cc(-c2ccc(Cl)cc2)nc2c(Cl)cccc12)C1CCCCN1 (stereo not drawn)	100% (active)
CSc1nc(C)c(C(=O)CCN2CCN(c3ccccn3)CC2)s1	99% (active)
Cc1cc(C(=O)c2ccc(Cl)cc2)ccc1O	4%
O=C(c1ccccc1)C(Br)C(Br)c1ccccc1 (stereo not drawn)	97% (active)
CCCCCCN(CCCCCC)CCCNc1nccc2ccccc12	88% (active)

Compound	growth inhibition
CCCCCCCCCCCC[S+](C)CC(=O)[O-] (stereo not drawn)	78% (active)
COC(=O)C(=[N+]=[N-])C(=O)c1ccc([N+](=O)[O-])o1	98% (active)
Cc1c(O)ccc(SC#N)c1C	75% (active)
Oc1c(Cl)cc(Cl)cc1C(c1cc(Cl)cc(Cl)c1O)C(Cl)(Cl)Cl	99% (active)
CCCCCCCCCCCCNCCCc1ccccc1	99% (active)
Nc1ccc(C(=O)/C=C/c2ccccc2)cc1	75% (active)
NCC(=O)NC(CC(=O)O)C(=O)O (stereo not drawn) (H-Gly-[ξD]-OH)	20%
CN(C)c1ccc(C(=C2C=CC(=[N+](C)C)C=C2)c2ccc(N(C)C)cc2)cc1	95% (active)
O=C1c2ccccc2Cc2cccc(Cl)c21	13%
O=C/C=C/c1ccc([N+](=O)[O-])cc1	98% (active)
O=C1c2ccccc2C(=O)c2c(O)c(Cl)cc(O)c21	71% (active)
CN1CSC(=S)N(Cc2ccccc2)C1	67%
CC(O)C(O)C(O)C(O)C(O)C(=O)NNc1ccccc1 (stereo not drawn)	40%
Cn1c(COC(=O)NC2CCCCC2)c(COC(=O)NC2CCCCC2)c2ccc3cc(Cl)c(Cl)cc3c21	29%
NC(=S)N/N=C\c1nccc2c(N)cccc12	81% (active)
Oc1cc(Cl)ccc1Cc1ccc(Cl)cc1O	100% (active)
CCCCCCCCCCCC(=O)OC(C)C(=O)NCCCC (stereo not drawn)	68%
CCC(=O)c1cc([N+](=O)[O-])c(Br)s1	100% (active)
OC(Cc1cc(CC(O)(C(F)(F)F)C(F)(F)F)nc(CC(O)(C(F)(F)F)C(F)(F)F)c1)(C(F)(F)F)C(F)(F)F	99% (active)

Same assay, conditions: S. cerevisiae sgs1 mgt1 strain, at 50.0 µM, active compounds read high

Compound	growth inhibition
COC(=O)c1nc(=S)[nH]c(C(=O)OC)c1C(=O)c1ccc(Cl)c(Cl)c1	99.3% (active)
NC(=Nc1nc(-c2ccccn2)cc2ccccc12)c1ccccn1	69.2%
Cc1nc(Sc2nc3ccc([N+](=O)[O-])cc3s2)sc1C	84.1% (active)
NC(=S)Nc1ccc2c(c1)Cc1ccccc1-2	59.9%
CN(C)CCN(C)CC(C)(C)C(=O)/C=C/c1ccc(Cl)c(Cl)c1	56.2%
CCCCCCCCCCCCCCCc1ccc(C(=O)C[n+]2ccccc2)cc1	87.7% (active)
O=C(CCl)N(c1ccccc1)c1ccccc1	91.8% (active)
CCOC(=O)C1=C(C(=O)c2ccccc2)C(c2cccc([N+](=O)[O-])c2)C(C(=O)c2ccccc2)=C(C(=O)OCC)N1	25.6%
CCN1CCCC(Nc2cc(C)nc(/N=C(/N)Nc3ccc(Cl)c(Cl)c3)n2)C1 (stereo not drawn)	86.7% (active)
CCc1cnc2ccccc2c1/C=C/c1ccc(N(C)C)cc1	92.3% (active)
O=[N+]([O-])c1ccc2c(c1)Cc1ccccc1-2	25.2%
Fc1ccc(NCCS)cc1	79.1% (active)
CCCCC(C=O)(C=C=C(C)C)CC (stereo not drawn)	61.3%
CN(C)c1ccc(/C=C/c2cc[n+](C)c(/C=C/c3ccc(N(C)C)cc3)c2)cc1	93.2% (active)
COc1cc([C@@H]2c3cc4c(cc3[C@H](OC3OC5COC(c6ccccc6)OC5C(O)C3O)[C@H]3COC(=O)[C@H]23)OCO4)cc(OC)c1OC (stereo partly drawn)	76.3% (active)
OC(c1cc(-c2ccc(Cl)cc2)nc2c(Cl)cccc12)C1CCCCN1 (stereo not drawn)	99.9% (active)
CSc1nc(C)c(C(=O)CCN2CCN(c3ccccn3)CC2)s1	66.2%
Cc1cc(C(=O)c2ccc(Cl)cc2)ccc1O	85.9% (active)
O=C(c1ccccc1)C(Br)C(Br)c1ccccc1 (stereo not drawn)	43.2%
CCCCCCN(CCCCCC)CCCNc1nccc2ccccc12	56.9%

Compound	growth inhibition
CCCCCCCCCCCC[S+](C)CC(=O)[O-] (stereo not drawn)	39.5%
COC(=O)C(=[N+]=[N-])C(=O)c1ccc([N+](=O)[O-])o1	51.8%
Cc1c(O)ccc(SC#N)c1C	86.7% (active)
Oc1c(Cl)cc(Cl)cc1C(c1cc(Cl)cc(Cl)c1O)C(Cl)(Cl)Cl	99.5% (active)
CCCCCCCCCCCCNCCCc1ccccc1	98.5% (active)
Nc1ccc(C(=O)/C=C/c2ccccc2)cc1	78.1% (active)
NCC(=O)NC(CC(=O)O)C(=O)O (stereo not drawn) (H-Gly-[ξD]-OH)	13.2%
CN(C)c1ccc(C(=C2C=CC(=[N+](C)C)C=C2)c2ccc(N(C)C)cc2)cc1	94.8% (active)
O=C1c2ccccc2Cc2cccc(Cl)c21	28.6%
O=C/C=C/c1ccc([N+](=O)[O-])cc1	95.5% (active)
O=C1c2ccccc2C(=O)c2c(O)c(Cl)cc(O)c21	38.3%
CN1CSC(=S)N(Cc2ccccc2)C1	86.6% (active)
CC(O)C(O)C(O)C(O)C(O)C(=O)NNc1ccccc1 (stereo not drawn)	63.2%
Cn1c(COC(=O)NC2CCCCC2)c(COC(=O)NC2CCCCC2)c2ccc3cc(Cl)c(Cl)cc3c21	56.5%
NC(=S)N/N=C\c1nccc2c(N)cccc12	74% (active)
Oc1cc(Cl)ccc1Cc1ccc(Cl)cc1O	99.6% (active)
CCCCCCCCCCCC(=O)OC(C)C(=O)NCCCC (stereo not drawn)	-2.05%
CCC(=O)c1cc([N+](=O)[O-])c(Br)s1	99.6% (active)
OC(Cc1cc(CC(O)(C(F)(F)F)C(F)(F)F)nc(CC(O)(C(F)(F)F)C(F)(F)F)c1)(C(F)(F)F)C(F)(F)F	99.4% (active)
